# Shiga toxin inh: inhibitors of Shiga toxin in Vero cells; Vero cells, Shiga toxin protein synthesis inhibition reporter; inhibition, % at 38.7 µM; actives 9.2% (n = 290,000); in the data active = inhibition mostly above about 28%, no sharp cut-off; inactive = mostly below about 43%; also: 0% is about no effect
# LmPK inh: inhibitors of Leishmania mexicana pyruvate kinase; Q27686; purified LmPK, Kinase-Glo ATP luminescence, 1 h; Potency, µM (doses to about 57.5 µM), inactives show at the top dose activity change, negative = inhibition, hits mostly inhibitors; actives 0.37% (n = 290,000); AID 1721; also: potency is read from the fitted curve at half-maximal effect; % is scaled to controls: 0 for no effect and ±100 for the full control effect
#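 Screened at intermediate enzyme activity to detect both inhibitors and activators: LmPK at 0.1 nM, with a 0.5 nM enzyme column as activation reference. PEP 0.5 mM, ADP 0.1 mM; ATP detected by luminescence after 1 h.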
# Cycloheximide cs: affects cycloheximide protein synthesis inhibition readout, counter-screen; cell reporter, cycloheximide protein synthesis inhibition counterscreen; max response, %; actives 12% (n = 300,000); AID 2314; in the data active = max response mostly above about 13%, no sharp cut-off; inactive = mostly below about 14%; also: read at 38.3 µM for the half of the compounds with a filed dose; 0% is about no effect
# TbPYK inhibitor: T. brucei pyruvate kinase inhibition; Q57TT1; TbPYK enzyme, Kinase-Glo Plus ATP luminescence, 45 min; Potency, µM (series often up to 76.8 µM), for inactives: at the top dose activity, negative = inhibition, most hits filed as inhibitors; actives 0.12% (n = 410,000); AID 624173; also: potency is read from the fitted curve at half-maximal effect; % is scaled to controls: 0 for no effect and ±100 for the full control effect; nearly all actives have a fitted effect of over 50% in size
#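 Screened from lowest to highest concentration, compounds were pinned into TbPYK/substrate mixtures, and ADP (130 uM final) was added. Plates sat at room temperature for 45 min prior to Kinase-Glo Plus detection by luminescence.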
# Sm TGR block: inhibitors of Schistosoma mansoni thioredoxin glutathione reductase. Q962Y6. purified TGR, DTNB reduction, TNB absorbance 405 nm. Potency, µM (doses to about 114 µM), inactives show at the top dose activity change, negative = inhibition, usual class: inhibitors. actives 3% (n = 360,000). AID 485364; also: potency is read from the fitted curve at half-maximal effect; % is scaled to controls: 0 for no effect and ±100 for the full control effect; nearly all actives have a fitted effect of over 60% in size
#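 First, TGR (20 nM dispensed) and NADPH were mixed with compound. Second, a 15 min room-temperature incubation followed. Third, further NADPH and then DTNB were added to start the reaction. Finally, TNB absorbance was monitored kinetically.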
# FBPA Giardia inh: inhibitors of Giardia lamblia fructose-1,6-bisphosphate aldolase. Potency, µM (highest dose often 59.6 µM), for the others: at the highest dose activity, negative = inhibition, hits mostly inhibitors. A8B2U2. actives 0.71% (n = 290,000). purified Giardia FBPA; also: potency is read from the fitted curve at half-maximal effect; % is scaled to controls: 0 for no effect and ±100 for the full control effect; nearly all actives have a fitted effect of over 55% in size
# Target sequence (A8B2U2 whole entry, looked up): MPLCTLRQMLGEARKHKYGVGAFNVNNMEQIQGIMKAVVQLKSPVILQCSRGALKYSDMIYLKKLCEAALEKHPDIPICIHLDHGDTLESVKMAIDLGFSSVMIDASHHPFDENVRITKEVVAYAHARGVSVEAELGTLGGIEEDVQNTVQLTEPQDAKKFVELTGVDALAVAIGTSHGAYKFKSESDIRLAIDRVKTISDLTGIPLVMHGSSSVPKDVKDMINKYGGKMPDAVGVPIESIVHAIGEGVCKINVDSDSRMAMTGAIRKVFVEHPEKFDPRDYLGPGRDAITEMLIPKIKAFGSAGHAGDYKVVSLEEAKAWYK
#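 Giardia FBPA (40 nM reagent) was preincubated 10 min at RT with compound (up to 57.5 uM final), then substrate plus GAPDH/TPI/NAD/arsenate coupling system with diaphorase/resazurin was added; resorufin fluorescence (525/598 nm) was read after 20 min.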
# An asterisk follows results filed as active; ? = inconclusive; · = no result shown; [ ] = another dose, or the depositor's remark. Only a selection was taken, and hits are over-represented in it overall. Unless noted, calls follow the shape of the dose curve; as a rule, active = well fitted curve in the direction sought with a large enough effect; inconclusive = small, poorly fitted or top-dose-only effect, or another doubt; inactive = no such curve, though single readings can be large; an effect the other way counts as inactive or inconclusive.
SMILES,Shiga toxin inh,LmPK inh,Cycloheximide cs,TbPYK inhibitor,Sm TGR block,FBPA Giardia inh
Cc1cc(/C=N/NC(=O)c2ccoc2C)cc(C)c1O,·,·,·,-8%,·,·
CC(=O)c1cccc(NC(=O)c2cc(-c3cccs3)on2)c1,32,8%,14*,2%,-14%,-6%
COc1ccccc1CNC(=O)c1sccc1C,35,5%,6,0%,4%,-4%
O=C(NN=Cc1ccccc1Cl)c1cccc2ccccc12,·,·,·,1%,·,·
COc1cc(OC)cc(-c2nc3ccccc3c(=O)n2OC(=O)c2ccccc2C)c1,-11,2%,6,1%,7%,1%
COC(=O)N(/C=C/c1ccc(OC)cc1)CCc1ccc(OC)c(OC)c1,·,·,·,·,·,-1%[12.9 µM]
c1ccc(CN2CCN(C3=Nc4cccc5cccc3c45)CC2)cc1,48,0%,18*,4%,-23%,-25%
CC1(C)NC(=O)N(CCCOc2ccc3c(c2)CCC3)C1=O,59*,0%,34*,0%,3%,0%
Cc1c(C#N)c(NC(=O)CCl)n(Cc2cccs2)c1C,9,12%,17,0%,4µM*,-15%
Cc1cccc2cc(C3CC(c4ccco4)=NN3S(=O)(=O)c3ccccc3)c(Cl)nc12 (stereo not drawn),86*,2%,36*,1%,-9%,3%
Nc1nnc(CC(=O)N/N=C/c2cccc([N+](=O)[O-])c2)s1,-13,3%,-5,-3%,-13%,-22%
COc1ccc2cc(CNCCOCCOCCNCc3ccc4cc(OC)ccc4c3)ccc2c1,·,·,·,2%,·,·
CC(C)(C)n1ncc2c(=O)n(CC(=O)NCc3ccccc3)cnc21,37*,1%,20*,3%,-17%,6%
COCCCn1c(N)c(C(=O)NCc2ccco2)c2nc3ccccc3nc21,39,3%,12,-2%,7.1µM*,?
O=C(Nc1ccc(CN2CCS(=O)(=O)CC2)cc1)c1ccc(C(F)(F)F)cc1,17,7%,2,5%,12%,-2%
Cc1ccc(-c2nn(Cc3ccccc3)cc2C(=O)O)cc1,10,-2%,7,0%,0%,9%
CCn1cc(C(=O)Nc2sc(C)c(C)c2C(=O)OC)cn1,25*,1%,9,-14%,-1%,-5%
CCSc1nc2sc3c(c2c(=O)[nH]1)CCCC3,-10,5%,-2,2%,1%,-3%
Cc1cccc(N/C=C/C(=O)c2cccs2)c1C,74*,16µM*,49*,-12%,6%,-4%
Cc1ccc(S(=O)(=O)CCC(=O)Oc2ccc3c(C)cc(=O)oc3c2)cc1,·,·,·,0%,22µM*,·
O=c1oc(-c2cccs2)nc2sc3c(c12)CCCC3,0,-16%,-2,-9%,4%,2%
O=C(NC(=S)Nc1ccccc1F)C1CCCCC1,61,-7%,57*,·,?,·
CCOc1ccc(NC(=O)c2cnn(-c3ccc(C)c(Cl)c3)c2C2CCNCC2)cc1,·,·,·,-5%,-6%,·
COc1ccccc1NC(=O)CCn1cnc2ccccc2c1=O,·,·,·,-7%,-2%,·
Cc1cc(=O)oc2cc(OC(C)C(=O)NC3CCN(Cc4ccccc4)CC3)ccc12 (stereo not drawn),1,-3%,22*,-3%,6%,5%
SMILES,Shiga toxin inh,LmPK inh,Cycloheximide cs,TbPYK inhibitor,Sm TGR block,FBPA Giardia inh
Cc1cc(C)c(CN2CCN(CCCn3ccc(NC(=O)OCc4ccccc4)nc3=O)CC2)c(C)c1,·,·,·,-4%,·,·
O=C(N/N=C/c1cccc2ccccc12)c1ccccc1Cl,49,-2%,13*,-1%,11%,-28%
CCCCCCCCCc1ccc(O)cc1,·,·,·,·,·,-15%
CN(C)c1cccc(C(=O)NNC(=O)NC2CCCCC2)c1,-8,-5%,1,6%,-7%,5%
C=CCn1c(O)c(CN2CCOCC2)c(C)c(C#N)c1=O,91*,-1%,30*,-11%,40µM*,14µM*
CCN(CC)c1ccc(/C=N/N2CCOCC2)c(O)c1,70*,-3%,65*,3%,-2%,-17%

# Source: PubChem BioAssay (National Center for Advancing Translational Sciences (NCATS))
